From PubChem BioAssay AID1159580 (chemical genetic matrix, 2015)
Screen size: about 5,500 compounds; about 2,000 (36%) were called active. Another 18% or so got no clear call; they are omitted. Cut-off read from the data, not from the text of the source: active = normalized growth mostly below about 0.91 (no sharp cut-off); inconclusive = no clear call, values can overlap the other calls; inactive = mostly above about 0.92. This is one part of the list.

Experiment: chemical genetic growth profiling, strain panel (AID 1159580);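 note: tested at 20 µM; growth read once vehicle control cultures reached saturation at 30 °C; 1 = growth at the plate median or of vehicle wells; lower values mean less growth of the strain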
Settings: growth OD

Measured: normalized growth

CC(=O)/C=C\[C@@H]1[C@@]2(C)CCCC(C)(C)C2CC[C@@]1(C)O (some centres not stated)
inactive: S. cerevisiae deletion strains, locus YJR075W, strain HOC1, stronger effect = lower value 0.982 | S. cerevisiae deletion strains, locus YKL009W, strain mrt4, stronger effect = lower value 0.97 | S. cerevisiae deletion strains, locus YKL068W, stronger effect = lower value 0.984 | S. cerevisiae deletion strains, locus YKL085W, strain MDH1 (second series), stronger effect = lower value 0.977 | S. cerevisiae deletion strains, locus YKL085W, strain MDH1, stronger effect = lower value 0.977 | S. cerevisiae deletion strains, locus YKL160W, strain elf1, stronger effect = lower value 0.963 | S. cerevisiae deletion strains, locus YKL190W, strain CNB1, stronger effect = lower value 0.964 | S. cerevisiae deletion strains, locus YKR001C, strain vps1, stronger effect = lower value 0.975 | S. cerevisiae deletion strains, locus YKR026C, strain gcn3, stronger effect = lower value 0.979 | S. cerevisiae deletion strains, locus YKR091W, strain srl3, stronger effect = lower value 0.975 | S. cerevisiae deletion strains, locus YLL001W, strain dnm1, stronger effect = lower value 1.01 | S. cerevisiae deletion strains, locus YLL026W, stronger effect = lower value 0.991 | S. cerevisiae deletion strains, locus YLL041C, strain sdh2, stronger effect = lower value 0.968 | S. cerevisiae deletion strains, locus YLR027C, strain aat2, stronger effect = lower value 0.982 | S. cerevisiae deletion strains, locus YLR039C, strain RIC1, stronger effect = lower value 0.846 | S. cerevisiae deletion strains, locus YLR058C, strain SHM2, stronger effect = lower value 0.958 | S. cerevisiae deletion strains, locus YLR102C, strain apc9, stronger effect = lower value 0.973 | S. cerevisiae deletion strains, locus YLR113W, strain HOG1, stronger effect = lower value 0.951 | S. cerevisiae deletion strains, locus YLR221C, strain rsa3, stronger effect = lower value 1.01 | S. cerevisiae deletion strains, locus YLR258W, strain gsy2, stronger effect = lower value 0.981 | S. cerevisiae deletion strains, locus YLR262C, strain YPT6 (second series), stronger effect = lower value 0.939 | S. cerevisiae deletion strains, locus YLR262C, strain YPT6, stronger effect = lower value 0.843 | S. cerevisiae deletion strains, locus YLR268W, strain sec22, stronger effect = lower value 0.923 | S. cerevisiae deletion strains, locus YLR320W, strain mms22, stronger effect = lower value 1.01 | S. cerevisiae deletion strains, locus YLR330W, strain CHS5, stronger effect = lower value 0.974 | S. cerevisiae deletion strains, locus YLR342W, strain FKS1 (second series), stronger effect = lower value 0.957 | S. cerevisiae deletion strains, locus YLR342W, strain FKS1, stronger effect = lower value 0.968 | S. cerevisiae deletion strains, locus YLR357W, strain rsc2, stronger effect = lower value 0.998 | S. cerevisiae deletion strains, locus YLR370C, strain arc18, stronger effect = lower value 0.964 | S. cerevisiae deletion strains, locus YLR371W, strain rom2, stronger effect = lower value 1 | S. cerevisiae deletion strains, locus YLR384C, strain iki3, stronger effect = lower value 0.973 | S. cerevisiae deletion strains, locus YML016C, strain PPZ1, stronger effect = lower value 0.964 | S. cerevisiae deletion strains, locus YML032C, strain rad52, stronger effect = lower value 1.02 | S. cerevisiae deletion strains, locus YML120C, strain ndi1, stronger effect = lower value 0.971 | S. cerevisiae deletion strains, locus YML124C, strain tub3, stronger effect = lower value 0.979 | S. cerevisiae deletion strains, locus YMR058W, strain fet3, stronger effect = lower value 0.968 | S. cerevisiae deletion strains, locus YMR078C, strain ctf18, stronger effect = lower value 0.975 | S. cerevisiae deletion strains, locus YMR125W, strain sto1, stronger effect = lower value 0.958 | S. cerevisiae deletion strains, locus YMR129W, stronger effect = lower value 0.96 | S. cerevisiae deletion strains, locus YMR205C, strain PFK2, stronger effect = lower value 0.926 | S. cerevisiae deletion strains, locus YMR223W, strain ubp8, stronger effect = lower value 1.01 | S. cerevisiae deletion strains, locus YMR231W, strain pep5, stronger effect = lower value 0.972 | S. cerevisiae deletion strains, locus YMR263W, strain SAP30, stronger effect = lower value 0.947 | S. cerevisiae deletion strains, locus YMR307W, strain GAS1, stronger effect = lower value 1.08 | S. cerevisiae deletion strains, locus YNL067W, strain RPL9B, stronger effect = lower value 0.957 | S. cerevisiae deletion strains, locus YNL071W, strain lat1, stronger effect = lower value 0.961 | S. cerevisiae deletion strains, locus YNL128W, strain TEP1, stronger effect = lower value 0.927 | S. cerevisiae deletion strains, locus YNL153C, strain GIM3, stronger effect = lower value 0.951 | S. cerevisiae deletion strains, locus YNL183C, strain NPR1, stronger effect = lower value 0.947 | S. cerevisiae deletion strains, locus YNL209W, strain ssb2, stronger effect = lower value 0.986 | S. cerevisiae deletion strains, locus YNL233W, strain BNI4, stronger effect = lower value 0.942 | S. cerevisiae deletion strains, locus YNL248C, strain rpa49, stronger effect = lower value 0.952 | S. cerevisiae deletion strains, locus YNL250W, strain rad50, stronger effect = lower value 0.99 | S. cerevisiae deletion strains, locus YNL271C, strain bni1, stronger effect = lower value 0.991 | S. cerevisiae deletion strains, locus YNL298W, strain CLA4, stronger effect = lower value 0.984 | S. cerevisiae deletion strains, locus YNL307C, strain MCK1, stronger effect = lower value 0.948 | S. cerevisiae deletion strains, locus YNL322C, strain KRE1 (second series), stronger effect = lower value 0.989 | S. cerevisiae deletion strains, locus YNL322C, strain KRE1, stronger effect = lower value 0.965 | S. cerevisiae deletion strains, locus YNR049C, strain mso1, stronger effect = lower value 0.98 | S. cerevisiae deletion strains, locus YNR052C, strain pop2, stronger effect = lower value 0.98 | S. cerevisiae deletion strains, locus YOL006C, strain TOP1, stronger effect = lower value 0.867 | S. cerevisiae deletion strains, locus YOL012C, strain htz1 0.968 | S. cerevisiae deletion strains, locus YOL147C, strain pex11, stronger effect = lower value 0.987 | S. cerevisiae deletion strains, locus YOR001W, strain rrp6, stronger effect = lower value 0.95 | S. cerevisiae deletion strains, locus YOR061W, strain CKA2, stronger effect = lower value 0.944 | S. cerevisiae deletion strains, locus YOR069W, strain VPS5, stronger effect = lower value 0.977 | S. cerevisiae deletion strains, locus YOR070C, strain gyp1, stronger effect = lower value 0.968 | S. cerevisiae deletion strains, locus YOR080W, strain dia2, stronger effect = lower value 0.978 | S. cerevisiae deletion strains, locus YOR083W, strain WHI5, stronger effect = lower value 1.03 | S. cerevisiae deletion strains, locus YOR106W, strain vam3, stronger effect = lower value 0.982 | S. cerevisiae deletion strains, locus YOR136W, strain idh2, stronger effect = lower value 0.996 | S. cerevisiae deletion strains, locus YOR144C, strain elg1, stronger effect = lower value 0.97 | S. cerevisiae deletion strains, locus YOR184W, strain ser1, stronger effect = lower value 0.993 | S. cerevisiae deletion strains, locus YOR231W, strain MKK1, stronger effect = lower value 0.964 | S. cerevisiae deletion strains, locus YOR265W, strain rbl2, stronger effect = lower value 0.979 | S. cerevisiae deletion strains, locus YOR270C, strain vph1, stronger effect = lower value 0.909 | S. cerevisiae deletion strains, locus YOR290C, strain snf2, stronger effect = lower value 0.974 | S. cerevisiae deletion strains, locus YOR316C, strain cot1, stronger effect = lower value 0.977 | S. cerevisiae deletion strains, locus YPL051W, strain arl3, stronger effect = lower value 0.986 | S. cerevisiae deletion strains, locus YPL055C, strain LGE1, stronger effect = lower value 0.866 | S. cerevisiae deletion strains, locus YPL078C, strain atp4, stronger effect = lower value 0.97 | S. cerevisiae deletion strains, locus YPL106C, strain sse1, stronger effect = lower value 1.02 | S. cerevisiae deletion strains, locus YPL240C, strain hsp82, stronger effect = lower value 0.98 | S. cerevisiae deletion strains, locus YPL241C, strain CIN2, stronger effect = lower value 0.968 | S. cerevisiae deletion strains, locus YPL256C, strain CLN2, stronger effect = lower value 0.979 | S. cerevisiae deletion strains, locus YPR119W, strain clb2, stronger effect = lower value 0.985 | S. cerevisiae deletion strains, locus YPR141C, strain kar3, stronger effect = lower value 0.975 | S. cerevisiae deletion strains, locus YPR163C, strain tif3, stronger effect = lower value 0.973 | S. cerevisiae deletion strains, locus YPR167C, strain met16, stronger effect = lower value 0.971 | S. cerevisiae deletion strains, strain wtn01, stronger effect = lower value 0.94 | S. cerevisiae strains, strain wild type, stronger effect = lower value 0.967
active: S. cerevisiae deletion strains, locus YLR418C, strain cdc73, stronger effect = lower value 0.838
